Out of some 310,000 compounds screened, about 14,000 (4.5%) showed an effect of 50% or more. Effects have a minus sign here. The entries come from a sample that favours strong results as a whole.
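Note: peak tail current of the secondary pulse compared with the same well before compound.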

Sequence of human ether-à-go-go-related gene (hERG) potassium channel (Q12809 whole entry, looked up): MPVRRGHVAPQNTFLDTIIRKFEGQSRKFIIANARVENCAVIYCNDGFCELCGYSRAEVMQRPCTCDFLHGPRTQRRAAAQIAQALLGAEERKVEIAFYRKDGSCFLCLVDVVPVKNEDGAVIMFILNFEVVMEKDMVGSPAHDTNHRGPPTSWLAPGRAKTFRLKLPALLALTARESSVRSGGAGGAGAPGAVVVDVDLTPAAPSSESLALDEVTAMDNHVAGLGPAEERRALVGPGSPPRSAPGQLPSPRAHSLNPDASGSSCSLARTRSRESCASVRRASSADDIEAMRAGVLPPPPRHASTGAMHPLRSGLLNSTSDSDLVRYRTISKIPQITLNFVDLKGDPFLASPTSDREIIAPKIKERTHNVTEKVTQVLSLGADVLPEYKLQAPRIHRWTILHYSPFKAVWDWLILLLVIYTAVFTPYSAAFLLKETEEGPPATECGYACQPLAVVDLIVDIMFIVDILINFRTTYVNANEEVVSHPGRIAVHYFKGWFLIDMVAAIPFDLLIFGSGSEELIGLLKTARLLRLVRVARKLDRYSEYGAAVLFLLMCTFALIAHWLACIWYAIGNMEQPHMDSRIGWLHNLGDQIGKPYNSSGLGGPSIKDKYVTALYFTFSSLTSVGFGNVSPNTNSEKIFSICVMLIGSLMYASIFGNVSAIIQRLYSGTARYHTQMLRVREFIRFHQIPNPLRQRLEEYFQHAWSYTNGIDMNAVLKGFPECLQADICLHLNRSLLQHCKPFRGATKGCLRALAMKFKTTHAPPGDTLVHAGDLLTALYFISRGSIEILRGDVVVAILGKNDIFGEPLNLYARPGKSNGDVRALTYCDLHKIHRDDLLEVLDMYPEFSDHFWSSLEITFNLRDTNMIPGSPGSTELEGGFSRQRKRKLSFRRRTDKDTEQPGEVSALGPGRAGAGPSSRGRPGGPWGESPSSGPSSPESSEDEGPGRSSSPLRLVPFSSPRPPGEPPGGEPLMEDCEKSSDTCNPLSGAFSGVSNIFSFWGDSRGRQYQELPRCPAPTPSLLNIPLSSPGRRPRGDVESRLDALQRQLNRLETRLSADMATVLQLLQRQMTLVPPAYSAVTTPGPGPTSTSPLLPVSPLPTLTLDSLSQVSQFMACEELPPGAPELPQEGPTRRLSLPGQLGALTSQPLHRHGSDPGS

This assay has as its target human ether-à-go-go-related gene (hERG) potassium channel (human, UniProt Q12809). As to the kind of experiment: primary screen, population patch clamp on CHO cells stably expressing hERG; higher = less effect of the substance.
As to `COc1ccc(NS(=O)(=O)c2cccc(C(=O)NCC3(N(C)C)CCCCC3)c2)cc1`, the “hERG current change (%, negative = inhibition) at 10uM” value worked out at -40.6%.
Take `COC(=O)C1=C(N)Oc2cc(C)n(CCCn3ccnc3)c(=O)c2C1c1cccc(Cl)c1` (centres unmarked): the “hERG current change (%, negative = inhibition) at 10uM” value is reported as -69.7%.
With `CC(=O)Oc1cccc(N2C(=O)C3C4C=CC(CC4)C3C2=O)c1` (centres unmarked), the “hERG current change (%, negative = inhibition) at 10uM” value stood at 16.1%.
For `CC(C)(C)C1CCC(=NNC(=O)c2cc3c(s2)CCCC3)CC1` (centres unmarked) the value was 20.1%; for `COc1cccc(OC)c1C(=O)Nc1ccc(N2CCCC2)cc1`, 7.52%; for `O=C(CN(Cc1ccccc1Cl)C(=O)c1csnn1)NC1CCCC1`, -13.6%.
Turning to `CN1CCc2c(n(CC(O)CN3CCN(CCO)CC3)c3ccccc23)C1=O.Cl` (centres unmarked), the “hERG current change (%, negative = inhibition) at 10uM” value is 2.24%.
Regarding `CCc1ccccc1NC(=O)CN1CCN(C(=O)C2CCN(C(=O)/C=C/c3ccccc3)CC2)CC1`, the “hERG current change (%, negative = inhibition) at 10uM” value was -72.9%.
To `O=C(OCc1cc(=O)n2cc(Br)ccc2n1)C1COc2ccccc2O1` (centres unmarked) belongs -15.5%; to `CCN(CC1CCCO1)C(=O)c1cc(COc2ccccc2SC)on1` (centres unmarked), -85.6%; to `Cc1cc2c(c(=O)n1Cc1ccccn1)C(c1ccc3c(c1)OCO3)C(C#N)=C(N)O2` (centres unmarked), -0.622%.
As for `COc1ccc(C(CNC(=O)c2cccc(S(=O)(=O)Nc3ccccc3OC)c2)N2CCOCC2)cc1` (centres unmarked), the “hERG current change (%, negative = inhibition) at 10uM” value was -46.1%.
`CCOC(=O)N1CCN(S(=O)(=O)c2ccc(C(=O)N(CCN(CC)CC)c3nc4ccc(C)cc4s3)cc2)CC1.Cl`: the “hERG current change (%, negative = inhibition) at 10uM” value is recorded as -23.8%.
Consider `COc1ccc(CC(=O)NCC2CCCN(Cc3cccc(C(F)(F)F)c3)C2)cc1` (centres unmarked), for which the “hERG current change (%, negative = inhibition) at 10uM” value worked out at -28%.
To `Cc1ccc(OCC(=O)NN2C(=O)c3ccccc3C2=O)c(C)c1` belongs 6.34%.
In the case of `C=CCc1ccc(OCCCCN2CCC(C)CC2)c(OC)c1`, the “hERG current change (%, negative = inhibition) at 10uM” value is recorded as -69.6%.
For the molecule `Cc1[nH]nc2c1C1(CCN(Cc3ccccc3)CC1)C(C#N)=C(N)O2`, the “hERG current change (%, negative = inhibition) at 10uM” value is given as -42%.
To `CCn1c2ccccc2c2nnc(SCCN3CCOCC3)nc21` belongs 3.2%; to `CCn1cc(CN2CCC(n3nccc3NC(=O)CCCc3ccccc3)CC2)c(C)n1`, -28.4%.
Take `Cc1ccc(CNC(=O)C23CN(Cc4ccccc4)CC2C(c2cccc([N+](=O)[O-])c2)=NO3)cc1` (centres unmarked): the “hERG current change (%, negative = inhibition) at 10uM” value is recorded as -0.125%.
With `COC(=O)C1=C(C(=O)OC)SC2(S1)C(C(=O)OC)=C(C(=O)OC)SC1=C2c2cc(C)ccc2NC1(C)C`, the “hERG current change (%, negative = inhibition) at 10uM” value was 14.3%.
As for `Cc1cc(C)nc(NC(=O)Cc2ccc([N+](=O)[O-])cc2)c1`, the “hERG current change (%, negative = inhibition) at 10uM” value is on record as -67.9%.
As to `Cc1occc1-c1nnc(SCC(=O)c2ccc(Cl)cc2)n1CC1CCCO1` (centres unmarked), the “hERG current change (%, negative = inhibition) at 10uM” value was -65.1%.
Turning to `COc1ccc(-c2nn(CCC#N)cc2C(=O)Nc2ccccc2)cc1OC`, the “hERG current change (%, negative = inhibition) at 10uM” value was -6.03%.
For the molecule `CN(C)C1(CNC(=O)C2CCN(S(=O)(=O)c3cc(Cl)ccc3Cl)CC2)CCCCC1`, the “hERG current change (%, negative = inhibition) at 10uM” value is recorded as -64.1%.
For `Cc1ccc(CNc2ccc3c(c2)ncn3C)cc1` the value was -33.8%; for `C=CCNC(=S)/N=c1/ccccn1C`, -5.42%; for `CCOc1ccc2oc(=O)cc(CN3CCOCC3)c2c1`, -1.8%.
As to `O=C(CCn1c(=O)[nH]c2ccsc2c1=O)Nc1ccc(F)c(F)c1`, the “hERG current change (%, negative = inhibition) at 10uM” value is listed as 21%.
For the molecule `CCn1c(SCC(=O)NCCc2ccccc2)nnc1-c1cccs1`, the “hERG current change (%, negative = inhibition) at 10uM” value was -27.6%.
As for `CCCCN(CC(=O)NCc1ccc(F)cc1)C(=O)c1ccco1`, the “hERG current change (%, negative = inhibition) at 10uM” value is reported as 8.72%.
As to `COC(=O)C1=C(N)Oc2cc(C)n(CCCn3ccnc3)c(=O)c2C1c1ccc(Cl)cc1` (centres unmarked), the “hERG current change (%, negative = inhibition) at 10uM” value was -59.8%.
On to `Cc1ccc2[nH]c3c(=O)n(CCC4=CCCCC4)cnc3c2c1`, for which the “hERG current change (%, negative = inhibition) at 10uM” value is recorded as 4.95%.
For `CCN(CC)S(=O)(=O)c1cccc(-c2cn3cc(C)ccc3n2)c1`, the “hERG current change (%, negative = inhibition) at 10uM” value is -9.87%.
To `COc1ccc(NC(=O)CCN2CCCC(C)C2)cc1` (centres unmarked) belongs -23.2%; to `NC(=O)CC(NC(=O)Cc1ccc(Cl)cc1)c1ccc(N2CCC(Cc3ccccc3)CC2)c([N+](=O)[O-])c1` (centres unmarked), 17.7%; to `O=C(NCc1cccnc1)c1cccn2c(=O)c3sccc3nc12`, -63.2%.
As to `O=C(NC(Nc1nc2ccc([N+](=O)[O-])cc2s1)(C(F)(F)F)C(F)(F)F)c1ccccc1Cl`, the “hERG current change (%, negative = inhibition) at 10uM” value was determined as -23.1%.
For `CC(C)CNC(=O)c1ccccc1-c1ccccc1C(=O)O` the value was 19.5%.
For `O=C(NC(=O)c1cccc(F)c1)OC[C@@H]1CCCN2CCCC[C@H]12`, the “hERG current change (%, negative = inhibition) at 10uM” value is -36.7%.
To `Cc1ccc(NC(=O)CN2CCN(Cc3ccccc3)CC2)c(Br)c1.Cl` belongs -72.5%; to `O=C(CCl)NCCN1C(=O)S/C(=C\c2cccnc2)C1=O`, 26.1%; to `O=[N+]([O-])c1ccc(Cl)cc1CN1CCCCCC1`, -3.36%.
Regarding `COc1cc(CNC(C)c2ccccc2)cc(Cl)c1OCC(=O)Nc1ccccc1.Cl` (centres unmarked), the “hERG current change (%, negative = inhibition) at 10uM” value is on record as 9.86%.
Consider `NC(=O)[C@H]1CC2(CC(c3cccc(NC(=O)CC(c4ccccc4)c4ccccc4)c3)=NO2)CN1C(=O)C(c1ccccc1)c1ccccc1` (some centres unmarked), for which the “hERG current change (%, negative = inhibition) at 10uM” value worked out at 8.82%.
In the case of `COc1cccc(C2C(C(=O)Nc3ccc(C)cc3C)=C(C)Nc3ncnn32)c1OC` (centres unmarked), the “hERG current change (%, negative = inhibition) at 10uM” value is on record as 7.02%.
To `O=C(C1CCCO1)N1CCN(C(c2ccccc2)c2ccccc2)CC1` (centres unmarked) belongs 0.514%.

Values taken from article PMC4336329 (PLoS ONE, 2015).
